Assay outcomes (PubChem)
OPRM1-OPRD1 ag = agonists of OPRM1-OPRD1 heterodimerization, primary screen, cell-based, luminescence; Mu-type opioid receptor (Homo sapiens) + Delta-type opioid receptor (Homo sapiens), …; cells; activation, % at 9.3 µM; hit rate 0.3% among 340,000; AID 504326, 2011; in the data active means activation above about 18%
HTR5A ag = HTR5A agonists in luminescence cell assay, primary screen, counter-screen for OPRM1-OPRD1 heterodimer agonist project, full-deck HTS | cell-based | activation, % at 9.3 µM | hit rate 0.61% among 340,000 | AID 504692, 2011; in the data active means activation mostly above about 9.5%, no sharp cut-off; inactive means mostly below about 7.6%
Target sequence (P47898 whole entry, looked up): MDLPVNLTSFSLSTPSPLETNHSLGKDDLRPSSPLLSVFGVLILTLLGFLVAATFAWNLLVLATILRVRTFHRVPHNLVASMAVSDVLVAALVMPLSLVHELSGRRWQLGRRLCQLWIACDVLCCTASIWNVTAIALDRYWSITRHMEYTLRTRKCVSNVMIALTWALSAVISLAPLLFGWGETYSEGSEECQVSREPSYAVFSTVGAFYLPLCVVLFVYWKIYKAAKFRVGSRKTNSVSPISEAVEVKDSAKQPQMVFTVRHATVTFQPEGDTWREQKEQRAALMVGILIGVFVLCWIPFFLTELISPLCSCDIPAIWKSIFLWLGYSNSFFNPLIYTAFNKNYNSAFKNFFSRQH
HTR5A inv ag = HTR5A inverse agonists in luminescence cell assay, primary screen, counter-screen for OPRM1-OPRD1 heterodimer inverse agonist project, full-deck HTS; AID 504634, 2011; HTR5A cell line, inverse agonism; 5-hydroxytryptamine receptor 5A (Homo sapiens), P47898; inhibition, % at 9.3 µM; hit rate 0.083% among 340,000; in the data active means inhibition mostly above about 23%, no sharp cut-off; inactive means mostly below about 18%
MOR-DOR inv ag = inverse agonists of MOR-DOR heterodimerization, primary screen, cell-based, luminescence | Mu-type opioid receptor (Homo sapiens) + Delta-type opioid receptor (Homo sapiens), … | cell-based MOR-DOR heterodimer luminescence, inverse agonism | inhibition, % at 9.3 µM | hit rate 0.21% among 340,000; in the data active means inhibition above about 22%, passing the limit was not always enough
Large screens that a line does not name were inactive. Most compounds without a hit are left out; they make up all but 1.1% or so of the library.

N/C(=N\OC(=O)c1ccc(Cl)c(Cl)c1)c1ccccn1	HTR5A ag 13.5
CCOC(=O)c1c(C)sc2c1N(C(=O)CCl)c1cc(Cl)ccc1S2	OPRM1-OPRD1 ag 36, HTR5A ag 19
CN(C)S(=O)(=O)c1cccc(NC(=O)Cn2cnc3ccccc3c2=O)c1	none
Cc1[nH]c2ccccc2c1/C=N/Nc1nc(Nc2ccc(F)cc2)nc(N2CCOCC2)n1	none
O=C(NCC(c1ccc(F)cc1)N1CCOCC1)c1cc(F)c(F)c(F)c1F (stereo not given)	none
O=S(=O)(Nc1cccc(-c2nc3cccnc3s2)c1)c1ccc2c(c1)OCCO2	HTR5A ag 13
COC(=O)C1=C(C)N(CC2CC2)C(=NCc2cccc(C(F)(F)F)c2)N[C@H]1c1ccccc1	none
COc1ccc2[nH]cc(CCNC(C)=O)c2c1	none
O=C(O)c1ccc(NC2=C/C(=N/S(=O)(=O)c3ccccc3)c3ccccc3C2=O)cc1	OPRM1-OPRD1 ag 28
Cc1ccc(C)c(N2CCN(C(=O)CCCn3ncn4c(cc5occc54)c3=O)CC2)c1	none
CCOC(=O)N1CCN(c2cc(=O)n(-c3cccc(C)c3)c(=O)[nH]2)CC1	none
Cc1ccc(OCCC(=O)OCC(=O)Nc2ccc3c(c2)OCCO3)cc1	none
Cc1ccc(NC(=O)c2cccc(S(=O)(=O)N3CCN(c4ccccc4)CC3)c2)nc1	none
Cc1cc(C(=O)Nc2cccc3c2O[C@@H](CN(C)S(C)(=O)=O)[C@H](C)CN([C@@H](C)CO)C3=O)n(C)n1	none
CCOc1ccc(NC(=O)CSc2nc3c([nH]c4ccccc43)c(=O)n2C)cc1	none
CSc1ncccc1C(=O)OCC(=O)NCc1ccccc1	HTR5A ag 13
COc1ccc(C(=O)Nc2cccc(C)n2)cc1S(=O)(=O)N1CCCc2ccccc21	none
O=C1c2ccccc2C(=O)N1CCOc1ccccc1Cl	none
CC(C)NC(=O)c1ccc(-n2nc(C(F)(F)F)c3c2CCCC3)cc1	HTR5A ag 12.5
Cc1c(NC(=O)CN2c3ccccc3CC2C)c(=O)n(-c2ccccc2)n1C (stereo not given)	none
CC[C@]12c3[nH]c4cc(-c5ccco5)ccc4c3CCN1C(=O)[C@@H](CC(=O)NCc1cccc(C(F)(F)F)c1)C[C@@H]2C(=O)N1CCN(C(=O)c2ccco2)CC1	HTR5A ag 3.5
C=CCC1CCC/C(=N\NS(=O)(=O)c2ccc(C)cc2)C1 (stereo not given)	HTR5A ag 13
COc1ccccc1C(=O)NCCC(=O)Nc1ccc(S(=O)(=O)N2CCC(C)CC2)cc1	none
COc1cc2c(cc1NC(=O)C(C)N1CCN(S(=O)(=O)c3ccc(C)c(C)c3)CC1)oc1ccccc12 (stereo not given)	none
Cc1c(C(=O)OCC(=O)Nc2ccc(S(N)(=O)=O)cc2)oc2c1ccc1ccccc12	HTR5A ag 12
O=C(OCC(=O)N1CCc2ccccc21)c1n[nH]c(=O)c2ccccc12	HTR5A ag 12.6
CCN(CC)c1nc2ccccc2n2cnnc12	HTR5A ag 13
COc1ccc(CNC(=S)Nc2ccc3nc(N4CCN(C)CC4)cc(C)c3c2)cc1	none
COc1ccccc1CC(NC(C)=O)C(=O)N1CCN(C(=O)c2cccs2)CC1 (stereo not given)	none
O=C(O)CC1(CC(=O)Nc2ccc(C(F)(F)F)cc2)CCCC1	HTR5A ag 9.5
COc1ccc(-c2nnc(NC(=O)CS(=O)(=O)c3ccc(F)cc3)o2)c(OC)c1	none
CN(C(=O)c1ccc(NC(=O)Cc2cccc(NC(=O)C3CCN(C(=O)CCc4ccccc4)CC3)c2)cc1)C1CCCC1	none
O=C(Nc1nc(-c2cccs2)cs1)c1ccc(Cl)s1	HTR5A ag 14
COc1ccc(Oc2nccc(-c3ccccc3)c2C#N)cc1	HTR5A ag 11
Cc1ccc(OCC(=O)O/N=C(\N)Cc2ccc([N+](=O)[O-])cc2)cc1C	none
Cc1cccc(-c2cc(C(=O)Nc3ccncc3)c3ccccc3n2)c1	OPRM1-OPRD1 ag 21, HTR5A ag 12
COc1ccc(NC(=O)c2sc(NC(=O)COc3ccccc3)nc2C)cc1	none
CC(=O)c1c(C)n(CC(=O)NCc2ccco2)c2ccccc12	HTR5A ag 9.8
COc1ccc(-n2nnnc2-c2cccnc2)cc1	HTR5A ag 10.4
Cn1c(SCC(=O)Nc2ccccc2Br)nnc1-c1cnccn1	none
O=C(CC1C(=O)NCCN1Cc1ccoc1)NCCCn1ncc2ccccc21 (stereo not given)	none
Cc1csc(NC(=O)c2c(O)c3c(n(CC(C)C)c2=O)CCCC3)n1	HTR5A ag 11.4
CSc1nc(N)nc(SCC(=O)C23CC4CC(CC(C4)C2)C3)c1C#N	HTR5A ag 12
COc1ccc(Cc2nc(-c3ccc(-n4cccc4)cc3)no2)cc1OC	HTR5A ag 11
Cc1cccnc1CCNC(=O)c1ccc(OC2CCN(Cc3ccccn3)CC2)cc1	none
CC1(c2ccc3noc(-c4cccc(F)c4)c3c2)OCCO1	HTR5A ag 11
O=C(Nc1ccccc1Cl)c1ccccc1	none
Cn1nc(C(=O)OCC(=O)Nc2ccccc2OC(F)F)c2ccccc2c1=O	none
Cc1cc(NC(=O)CSc2ccnc(=O)[nH]2)no1	none
COc1ccc(S(=O)(=O)Nc2nc3ccccc3nc2Nc2cccc(C(=O)O)c2)cc1	none
Cc1ccc(C)c(Cc2c(C)nc(C)[nH]c2=O)c1	none
O=C(CSc1ncn[nH]1)Nc1ccc(Cl)c(Cl)c1	HTR5A ag 8.7
Cc1ccc(-c2cc(C(=O)Nc3cccnc3)c3ccccc3n2)s1	HTR5A ag 10
O=C(O)c1ccc(N/N=C/c2ccc(-c3ccccc3)cc2)cc1	HTR5A ag 13
CCCOC(=O)c1cccc(Nc2nc(-c3cccnc3)nc3ccccc23)c1	HTR5A ag 14
COc1ccc(C(=O)/C(=C\c2ccco2)N2C=CC=CC2=C(C#N)C#N)cc1	MOR-DOR inv ag 33
CCCCNC(=O)Cc1c(OC)ccc2cc(Br)ccc12	none
CCN(CC)c1ccc(C(=C2C=CC(=[N+](CC)CC)C=C2)c2ccccc2)cc1	OPRM1-OPRD1 ag 52
Cc1ccc(NC(=S)NNC(=O)Nc2ccccc2)cc1	HTR5A inv ag 29, MOR-DOR inv ag 34
Cc1cc(C)cc(N(CCC#N)C(=O)CSC2=Nc3ccccc3C3CC=NN23)c1 (stereo not given)	HTR5A ag 11.6
COc1cc2sc(NC(=O)c3ccco3)nc2cc1Cl	HTR5A ag 9.9
Cc1ccc(NC(=O)C2COc3ccccc3O2)cc1S(=O)(=O)N1CCCCC1 (stereo not given)	none
Cc1cc(/C=C\c2nc(O)c([N+](=O)[O-])c(=O)[nH]2)c(C)n1-c1ccccc1	OPRM1-OPRD1 ag 34
Cc1c2cnccc2c(C)c2c1oc1ccccc12	none
CN(C)CCNC(=O)c1cc2c(s1)-c1ccc(Cl)cc1SC2	OPRM1-OPRD1 ag 38.5, HTR5A ag 51.5
CCN(c1ccccc1)S(=O)(=O)c1ccc2c(c1)CCCN2C(C)=O	HTR5A ag 11
CC(=O)Nc1ccc(-c2csc(Nc3ccc(Cl)cn3)n2)cc1	HTR5A ag 11
Cc1cc(C)c2nc(-c3ccncc3)cc(C(=O)N3CCN(Cc4ccccc4Cl)CC3)c2c1	HTR5A ag 13
O=C(Cc1ccc(NC(=O)C2CCCN(C(=O)C3CCCCC3)C2)cc1)Nc1ccc(C(=O)N2CCOCC2)cc1 (stereo not given)	none
